The values below come from PubChem BioAssay (Tox21).

Test [1] is described as follows: qHTS assay to identify small molecule agonists of the estrogen receptor alpha (ER-alpha) signaling pathway in the presence of an antagonist - cell viability counter screen (AID 1259386).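 Also: series mostly up to about 92 µM; cells exposed to compounds for 22 h at 37 °C before the viability read; nearly all actives have a fitted effect of over 30% in size.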 The gist of the method: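 Cells are starved of estrogens for 5 days in charcoal-stripped serum, seeded for 24hr and co-treated with ICI-182,780 (10.0nM final) and test compounds. After 22hr at 37C, viability is read as CellTiter-Fluor fluorescence.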
For orientation: In qHTS, concentration-response curves come from the screen itself.

For test [2], the target named is Progesterone receptor (Homo sapiens) (UniProt P06401). The test can be described thus: qHTS assay to identify small molecule agonists of the progesterone receptor (PR) signaling pathway (AID 1346784; calls by dose curve; also: nearly all actives have a fitted effect of over 30% in size). The gist of the method: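 Using charcoal-stripped serum (2%) to limit endogenous steroids, PR-UAS-bla HEK 293T cells received compounds for 16 hr at 37C after 6 hr plating; beta-lactamase FRET fluorescence was recorded following 2 hr substrate loading at room temperature.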
Sequence of Progesterone receptor (Homo sapiens) (P06401 whole entry, looked up): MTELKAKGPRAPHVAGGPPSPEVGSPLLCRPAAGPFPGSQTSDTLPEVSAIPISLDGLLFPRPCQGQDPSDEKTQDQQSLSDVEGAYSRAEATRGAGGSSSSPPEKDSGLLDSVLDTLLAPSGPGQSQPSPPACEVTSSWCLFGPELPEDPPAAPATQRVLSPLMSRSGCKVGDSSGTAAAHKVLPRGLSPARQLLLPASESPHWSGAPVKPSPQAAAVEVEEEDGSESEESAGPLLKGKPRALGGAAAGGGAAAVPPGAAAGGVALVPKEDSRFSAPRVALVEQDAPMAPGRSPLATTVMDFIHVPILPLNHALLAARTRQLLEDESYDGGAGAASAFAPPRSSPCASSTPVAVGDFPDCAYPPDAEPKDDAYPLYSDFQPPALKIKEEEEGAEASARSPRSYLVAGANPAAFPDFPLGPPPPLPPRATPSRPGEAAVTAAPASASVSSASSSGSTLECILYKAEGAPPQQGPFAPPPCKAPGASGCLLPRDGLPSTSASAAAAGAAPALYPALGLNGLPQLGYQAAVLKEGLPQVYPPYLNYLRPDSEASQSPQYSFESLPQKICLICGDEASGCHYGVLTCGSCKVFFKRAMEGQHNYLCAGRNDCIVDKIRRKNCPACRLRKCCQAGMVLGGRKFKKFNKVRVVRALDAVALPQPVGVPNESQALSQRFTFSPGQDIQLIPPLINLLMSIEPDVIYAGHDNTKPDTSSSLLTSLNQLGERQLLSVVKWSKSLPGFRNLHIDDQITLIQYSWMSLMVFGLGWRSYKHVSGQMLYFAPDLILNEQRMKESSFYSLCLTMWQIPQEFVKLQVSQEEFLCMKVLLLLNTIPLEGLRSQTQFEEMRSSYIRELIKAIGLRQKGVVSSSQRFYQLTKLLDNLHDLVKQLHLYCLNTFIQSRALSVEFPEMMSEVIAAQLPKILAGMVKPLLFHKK

The target is the same in test [3]. The test can be described thus: qHTS assay to identify small molecule antagonists of the progesterone receptor (PR) signaling pathway (AID 1346795; active = well fitted inhibition curve with a large enough effect in the signal ratio in the repeat runs, not every such curve was filed as active; the % refers to the signal ratio; also: potency is read from the fitted curve at half-maximal effect). Summed up: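 Inhibition of R5020-induced (1 nM final) beta-lactamase reporter signal in PR-UAS-bla HEK293T cells was scored by FRET fluorescence after overnight (16 hr) compound treatment.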
Test [4] can be described thus: qHTS assay to identify small molecule antagonists of the progesterone receptor (PR) signaling pathway - cell viability counter screen (AID 1346798). Also: series mostly up to about 92 µM; nearly all actives have a fitted effect of over 50% in size. The gist of the method: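 ATP content as viability readout: CellTiter-Glo luminescence, 30 min room temperature, in PR-UAS-bla HEK293T cells after 16 hr compound/R5020 treatment at 37C and 5% CO2.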
Test [5] is described as follows: qHTS assay to identify small molecule agonists of the progesterone receptor (PR) signaling pathway - cell viability counter screen (AID 1346799; calls by dose curve; also: nearly all actives have a fitted effect of over 45% in size). Summed up:
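Cytotoxicity in PR-bla HEK293T cells: 16 h compound, 37C; CellTiter-Glo added post-FRET read; luminescence after 30 min RT.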

A short description of test [6]: qHTS assay to identify small molecule antagonists of the TGF-beta/Smad signaling pathway - cell viability counter screen (AID 1346824). Also: nearly all actives have a fitted effect of over 50% in size. Summed up:
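Cytotoxicity counter-screen run in the same wells as the beta-lactamase Smad reporter read: CellTiter-Glo luminescence after 30 min at room temperature. HEK 293T SBE-bla cells had 5 hr compound exposure at 37 C with TGF-beta1 (0.25 ng/mL stock).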

A short description of test [7]: qHTS assay to identify small molecule agonists of the TGF-beta/Smad signaling pathway - cell viability counter screen (AID 1346829). Also: top concentration of the series differs between compounds; nearly all actives have a fitted effect of over 45% in size. Summed up:
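Compound-treated SBE-bla HEK 293T cells (5 hr, 37 C) were assessed for viability with CellTiter-Glo in parallel with the reporter read.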

The nature of test [8]: qHTS assay to identify small molecule agonists of the TGF-beta/Smad signaling pathway (AID 1346859; active = well fitted activation curve with a large enough effect in the signal ratio in the repeat runs, not every such curve was filed as active; the % refers to the signal ratio; also: series mostly up to about 77 µM). Summed up:
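Stable Smad binding element-beta-lactamase HEK 293T cells; 5 hr compound exposure at 37 C under 5% CO2; 2 hr room-temperature substrate step; fluorescence excited at 405 nm, collected at 460 nm and 530 nm.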

In test [9] the target is Thyrotropin-releasing hormone receptor (Homo sapiens) (UniProt P34981). The test can be described thus: qHTS assay to identify small molecule antagonists of the thyrotropin-releasing hormone receptor (TRHR) signaling pathway (AID 1346877; active = well fitted inhibition curve with a large enough effect in the repeat runs, not every such curve was filed as active; also: series mostly up to about 51 µM). Summed up: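 Cells (TRHR-HEK293) are plated and kept 18 h at 37 °C/5% CO2. A calcium-sensitive dye is added for 2 h, compound follows for 5 min at room temperature, and TRH is then given at 1 nM final.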
Sequence of Thyrotropin-releasing hormone receptor (Homo sapiens) (P34981 whole entry, looked up): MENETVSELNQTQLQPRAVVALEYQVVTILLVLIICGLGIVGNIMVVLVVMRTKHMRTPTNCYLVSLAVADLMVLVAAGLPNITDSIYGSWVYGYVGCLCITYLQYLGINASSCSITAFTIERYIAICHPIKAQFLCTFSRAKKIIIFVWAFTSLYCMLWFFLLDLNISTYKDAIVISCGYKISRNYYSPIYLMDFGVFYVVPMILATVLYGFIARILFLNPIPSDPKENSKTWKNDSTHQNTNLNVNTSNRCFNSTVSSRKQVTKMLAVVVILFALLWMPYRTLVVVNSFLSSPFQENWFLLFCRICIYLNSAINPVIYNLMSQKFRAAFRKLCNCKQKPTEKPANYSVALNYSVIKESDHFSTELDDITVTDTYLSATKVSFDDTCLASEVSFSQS

The target is the same in test [10]. The test can be described thus: qHTS assay to identify small molecule agonists of the thyrotropin-releasing hormone receptor (TRHR) signaling pathway (AID 1346891; calls by dose curve;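 also: HEK293 cells expressing TRHR with calcium dye readout; series mostly up to about 58 µM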). The gist of the method: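 In 1536-format, 1500 TRHR-Hek293 cells per well grew 18 h, took up calcium dye for 2 h at 37 °C, received compound, and were read kinetically; 15-point titrations, triplicates.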

A short description of test [11]: Caspase-3/7 induction in HepG2 cells by small molecules, qHTS assay (AID 1346978). Also: nearly all actives have a fitted effect of over 15% in size. Summed up:
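Caspase-3/7 induction was measured by Caspase-Glo 3/7 luminescence (30 min, room temperature) after a 17 hr compound exposure of wild-type HepG2 cells seeded at 2,000 per well and pre-incubated 5 hr.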

Test [12] is described as follows: Caspase-3/7 induction in CHO-K1 cells by small molecules, qHTS cell viability counter screen (AID 1346979). Also: nearly all actives have a fitted effect of over 35% in size. Also: potency is read from the fitted curve at half-maximal effect. Summed up:
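To flag cytotoxic compounds, treated CHO-K1 wild-type cells were given CellTiter-Fluor at 16hr and read fluorescently after 1hr at 37C; the caspase-3/7 luminescence was measured in these same wells.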

Test [13] is described as follows: Caspase-3/7 induction in CHO-K1 cells by small molecules, qHTS assay (AID 1346980). Also: nearly all actives have a fitted effect of over 15% in size. The gist of the method: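 Luminescent Caspase-Glo 3/7 read (30min, room temperature) quantified apoptosis induction. Cells were wild-type CHO-K1, treated with compound for 17hr at 37 C and 5% CO2.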
The target of test [14] is Nuclear receptor subfamily 1 group I member 2 (Homo sapiens) (UniProt O75469). The test can be described thus: Human pregnane X receptor (PXR) small molecule agonists, qHTS assay (AID 1346982). Also: nearly all actives have a fitted effect of over 35% in size. Also: potency is read from the fitted curve at half-maximal effect. The gist of the method: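 Agonist mode qHTS: PXR-Luc HepG2 cells plated 5 hr before DMSO-dissolved compounds were pinned in, cultured 24 hr at 37 C, 5% CO2; ONE-Glo luminescence readout.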
Sequence of Nuclear receptor subfamily 1 group I member 2 (Homo sapiens) (O75469 whole entry, looked up): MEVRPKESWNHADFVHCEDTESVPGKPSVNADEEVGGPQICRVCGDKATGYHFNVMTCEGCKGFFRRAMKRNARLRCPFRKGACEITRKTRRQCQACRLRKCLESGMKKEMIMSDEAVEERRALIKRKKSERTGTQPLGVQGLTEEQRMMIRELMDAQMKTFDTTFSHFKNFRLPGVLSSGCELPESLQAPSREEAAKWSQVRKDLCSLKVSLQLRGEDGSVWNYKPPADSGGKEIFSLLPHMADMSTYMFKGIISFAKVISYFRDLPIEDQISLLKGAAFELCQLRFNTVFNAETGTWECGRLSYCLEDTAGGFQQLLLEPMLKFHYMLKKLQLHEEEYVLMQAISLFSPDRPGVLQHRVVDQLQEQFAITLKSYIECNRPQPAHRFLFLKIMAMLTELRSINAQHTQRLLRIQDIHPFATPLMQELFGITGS

Test [15] can be described thus: Human pregnane X receptor (PXR) small molecule agonists, qHTS cell viability counter screen (AID 1346977). Also: nearly all actives have a fitted effect of over 50% in size. Also: potency is read from the fitted curve at half-maximal effect. The gist of the method: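 Readout is CellTiter-Fluor fluorescence from PXR-Luc HepG2 cells. Plated cells rested 5hr, then were treated with compounds for 24hr at 37C and 5% CO2, with reagent present during the last hour.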
Test [16] can be described thus: Caspase-3/7 induction in HepG2 cells by small molecules, qHTS cell viability counter screen (AID 1346981). Also: nearly all actives have a fitted effect of over 30% in size. Also: potency is read from the fitted curve at half-maximal effect. The gist of the method: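 Steps: seed 2,000 HepG2 cells per well; incubate 5 hr at 37 C; pin-add compounds in DMSO; incubate 16 hr; add CellTiter-Fluor; after 1 hr at 37 C and 5% CO2, read fluorescence.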
Test [17] addresses Cytochrome P450 2D6 (Homo sapiens) (UniProt P10635). The test can be described thus: Cytochrome P450 Family 2 Subfamily D Member 6 (CYP2D6) small molecule antagonists: luciferase reporter qHTS assay (AID 1671196). Also: series mostly up to about 120 µM; nearly all actives have a fitted effect of over 50% in size. Summed up:
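P450-Glo format: CYP2D6 converts a proluciferin substrate to luciferin in an NADPH-driven reaction lasting 1 h at room temperature. Light output, proportional to CYP2D6 activity, reflects interference by test chemicals.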
(In general: In a reporter assay the amount or activity of a reporter protein is the signal.)

Molecules are shown by their SMILES. Values without a mark were called inactive. Results filed as inconclusive are left out. Calls of active or inactive are those of the source. Unless noted, calls follow the shape of the dose curve; as a rule, active = well fitted curve in the direction sought with a large enough effect in the repeat runs; inconclusive = weak or mixed curves; inactive = no such curve, though single readings can be large; an effect the other way counts as inactive or inconclusive.

Sequence of Cytochrome P450 2D6 (Homo sapiens) (P10635 whole entry, looked up): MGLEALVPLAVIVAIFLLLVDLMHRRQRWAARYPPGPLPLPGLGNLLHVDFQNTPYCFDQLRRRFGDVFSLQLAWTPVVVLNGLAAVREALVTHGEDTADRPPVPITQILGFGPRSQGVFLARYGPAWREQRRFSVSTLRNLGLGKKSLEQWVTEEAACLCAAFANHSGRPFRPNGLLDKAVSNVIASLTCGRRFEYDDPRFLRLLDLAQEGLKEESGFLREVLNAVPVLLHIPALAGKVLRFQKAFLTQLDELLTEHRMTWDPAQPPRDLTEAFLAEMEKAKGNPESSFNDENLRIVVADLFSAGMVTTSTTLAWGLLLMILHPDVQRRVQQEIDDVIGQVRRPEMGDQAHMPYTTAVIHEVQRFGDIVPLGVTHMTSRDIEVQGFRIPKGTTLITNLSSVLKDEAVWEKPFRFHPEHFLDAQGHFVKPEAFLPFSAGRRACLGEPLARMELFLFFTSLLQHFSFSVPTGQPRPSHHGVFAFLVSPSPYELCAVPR

With `CC(C)(C)c1ccc(OCC2CO2)cc1` (centres undefined), the Potency result in test [1], in [3], in [4], in test [5], in test [6] and in test [7] was “inactive” each time. In addition, the Potency result in test [10] and in test [13] was “inactive” throughout. The compound was classed as inactive in test [2], in test [8], in [9] and in test [11]. The results for the Potency in test [12] and in test [14] were 55.6 µM (active) and 35.1 µM (active), respectively.

Turning to `Cc1cccc(C(C)(C)C)c1O`, the Potency entry in test [1], in [3], in test [4], in test [5], in test [6] and in test [7] was “inactive” throughout. Besides, the Potency result in test [10], in [15], in test [12], in [13], in test [16] and in test [17] was “inactive” each time. Moreover, the call in test [2], in test [8], in test [9] and in [11] was inactive.

For the compound `C=CCCCCCC`, the Potency entry in test [1], in test [3], in test [4], in test [5], in test [6] and in [7] was “inactive” throughout. Also, the Potency entry in test [10], in [15], in test [12], in test [13], in test [16] and in test [14] was “inactive” in each case. For the same compound, in test [17], the Potency result is “inactive”. For the same compound, the compound was called inactive in [2], in test [8], in test [9] and in test [11].

As for `CN1CCN(C2=Nc3cc(Cl)ccc3Nc3ccccc32)CC1`, the Potency entry in test [1], in test [4], in test [5], in test [6], in test [7] and in test [10] was “inactive” throughout. Further, the Potency entry in test [13] and in [14] was “inactive” each time. The outcome in test [2], in [8] and in test [9] was inactive. Besides, the Potency in [3], in test [15] and in [16] was 23.7 µM (active) each time.

Consider `CCOC(=O)C1=NN(c2ccccc2)C(=O)C1`, for which the Potency result in [1], in test [3], in [4], in test [5], in test [6] and in test [7] was “inactive” each time. In addition, the Potency entry in test [10], in test [15], in test [12], in test [13], in test [16] and in test [17] was “inactive” throughout. In addition, the outcome in test [2], in test [8] and in [9] was inactive.

As to `N[C@H]1C(O)O[C@H](CO)[C@H](O)[C@@H]1O` (some centres undefined), the Potency result in [1], in test [3], in test [4], in test [5], in test [6] and in test [7] was “inactive” in each case. Besides, the Potency entry in [10], in test [15], in test [12], in test [13], in test [16] and in [17] was “inactive” each time. In addition, the outcome in [2], in test [8], in test [9] and in test [11] was inactive.

Take `CCCCCCCCCC(=O)OCC`: the Potency result in [1], in test [3], in [4], in test [5], in test [6] and in test [7] was “inactive” in each case. Besides, the Potency result in [15], in [12], in test [13], in [16], in [14] and in [17] was “inactive” in each case. The result in test [2], in [8] and in [11] was inactive.

`CC(=O)N(CC(=O)N(C)C)c1ccccc1`: the Potency entry in [1], in test [3], in [4], in test [5], in test [6] and in test [7] was “inactive” in each case. The Potency entry in test [10], in test [15], in test [12], in test [13], in test [16] and in test [14] was “inactive” throughout. For the same compound, the Potency entry in [17] was “inactive”. In addition, the call in test [2], in test [8], in test [9] and in [11] was inactive.
